Laboratory results published in PubChem BioAssay (Tox21).
Unmarked numbers belong to inactive results. Calls of active or inactive are those of the source. Calls follow the shape of the dose curve; as a rule, active = well fitted curve in the direction sought with a large enough effect in the repeat runs; inconclusive = weak or mixed curves; inactive = flat fitted curve, though single readings scatter.

Assay: qHTS assay to test for compound auto fluorescence at 460 nm (blue) in HEK293 cells (AID 720678)
Conditions: blue autofluorescence 405/460 nm; series mostly up to 91.3 µM; fluorescence, % of triamterene: at the top concentration
Source text: National Center for Advancing Translational Sciences [NCATS]
NIH Chemical Genomics Center [NCGC]
U.S. Environmental Protection Agency [EPA]
National Institutes of Environmental Health Sciences [NIEHS]
National Toxicology Program [NTP]
U.S. Food and Drug Administration [FDA]
Compound auto fluorescence often interferes with screening of the compound library against various biological targets and signaling pathways. Some of these compounds may have fluorophoric properties. Such properties may interfere with the assay outputs resulting in false positives and/or negatives. To decrease such complications and ensure the compound activities are relevant in terms of biological response, the Tox21 10K compound library was screened for auto fluorescence.
From the fluorophores used as reporter signals in our screening assays, the auto fluorescence equivalencies of compounds against three fluorophores have been evaluated: Triamterene, Fluorescein and Rose Bengal sodium for blue, green and red fluorescence, respectively. The fluorescence intensities were measured using Excitation/Emission wavelengths at 405/460nm, 485/535nm and 540/590nm for blue, green and red labels, respectively. This assay includes the blue fluorescence data.
Tox21 Assay Protocol Summary:
2,000 HEK293 cells in 5 uL of culture medium containing 10% dialyzed FBS per well were dispensed into black wall/clear bottom 1536-well plates using a Multidrop Combi Dispenser (Thermo Scientific). The assay plates were incubated for 4-5 hr at 37C to allow cell attachment to the well bottom, followed by the transfer of 23 nL compound or DMSO vehicle by a pintool work station (Kalypsys, San Diego, CA). After the assay plates were incubated overnight at 37C and 5% CO2, fluorescence intensities in the assay plates were measured by an Envision (PerkinElmer, Shelton, CT) plate reader using three labels for measuring blue, green and red fluorescence at […] 460, 535 and 590nm respectively.
% is scaled to controls: 0 for no effect and ±100 for the full control effect.

Compound | fluorescence, % of triamterene | Potency
CC1=Nc2ccc3ccccc3c2C1(C)C | -0.0348% | –
C=C1C[C@@]23CC[C@H]4[C@@](C)(CCC[C@@]4(C)C(=O)O[C@@H]4O[C@H](CO)[C@@H](O)[C@H](O)[C@H]4O)[C@@H]2CC[C@]1(O[C@@H]1O[C@H](CO)[C@@H](O)[C@H](O[C@@H]2O[C@H](CO)[C@@H](O)[C@H](O)[C@H]2O)[C@H]1O[C@@H]1O[C@H](CO)[C@@H](O)[C@H](O)[C@H]1O)C3 | -0.0148% | –
C=C1CCC2CC1C2(C)C (stereo not given) | -0.332% | –
O=C1c2ccccc2C(=O)C1c1ccc(Br)cc1 | 0.0132% [at 46 µM] | –
CCCC(=O)C(=O)O | 0.0351% | –
CCc1ccccc1 | -0.0085% | –
Cc1cc(C)cc(N)c1 | -0.235% [at 95.7 µM] | –
CCOC(=O)[C@H](CCc1ccccc1)N[C@@H](C)C(=O)N(CC(=O)O)C1Cc2ccccc2C1 | -0.0007% [at 46 µM] | –
O=C=Nc1ccc(Cl)c(Cl)c1 | 0.0368% | –
COc1ccccc1Oc1c(NS(=O)(=O)c2ccc(C(C)(C)C)cc2)nc(-c2ncccn2)nc1OCCO | -0.0072% [at 46 µM] | –
C=Cc1ccc(S(=O)(=O)O)cc1 | – | inactive
CCC(C)COC(C)=O (stereo not given) | 7.61% | –
O=c1cc(-c2ccccc2)oc2ccc3ccccc3c12 | -0.158% | –
CC1=C(Br)C(=O)C(Br)=C/C1=C(/c1ccccc1S(=O)(=O)O)c1cc(Br)c(O)c(Br)c1C | -0.63% | –
C=C(C)CCCC(C)CCO (stereo not given) | -0.0542% | –
CC(=O)OCCN(CCOC(C)=O)c1ccc(N=Nc2ccc([N+](=O)[O-])cc2C#N)cc1 | 0.112% | –
C(=C\c1ccccc1)/c1ccccc1 | 0.123% [at 95.7 µM] | –
CCOc1ccccc1O[C@H](c1ccccc1)[C@H]1CNCCO1 | -0.0059% [at 46 µM] | –
CCOC(C)=O | – | inactive
CC1(C)[C@@H](OC(=O)CCC(=O)O)CC[C@]2(C)[C@H]3C(=O)C=C4[C@@H]5C[C@@](C)(C(=O)O)CC[C@]5(C)CC[C@@]4(C)[C@]3(C)CC[C@@H]12 | 0.0377% [at 18.6 µM] | –

Compound | fluorescence, % of triamterene | Potency
CC(C)=CC(=O)C=C(C)C | -0.0264% | –
CCN(CC)CCNC(=O)COc1ccc(OC)cc1 | 0.0477% [at 46 µM] | –
CC1(C)S[C@@H]2[C@H](NC(=O)C(c3ccccc3)S(=O)(=O)O)C(=O)N2[C@H]1C(=O)O (stereo not given in full) | -0.0215% [at 46 µM] | –
OC(CCN1CCCC1)(c1ccccc1)C1CCCCC1 (stereo not given) | 0.0017% [at 18.6 µM] | –
Brc1cc2ccccc2c2ccccc12 | -0.0337% | –
C=C(C)[C@@H]1CCC2=CCC[C@@H](C)[C@]2(C)C1 | -0.0359% | –
CC(=O)NC1(c2cccc(F)c2)CCN(CC[C@@]2(c3ccc(Cl)c(Cl)c3)CN(c3ccccc3)C(=O)CO2)CC1 | 0.0266% | –
CCCCCCCCN | -0.0773% | –
CCC1(CO)COCOC1 | 0.0595% | –
C1COC1 | 0.0999% | –
C/C=C(/C(=C/C)c1ccc(O)cc1)c1ccc(O)cc1 | 0.118% [at 18.6 µM] | –
O=C1Cc2ccccc2N1c1c(Cl)cccc1Cl | 0.0243% | –
CO/N=C(/C(=O)N[C@@H]1C(=O)N2C(C(=O)O)=C(COC(N)=O)CS[C@H]12)c1ccco1 | – | inactive
Cc1ccc2c(Br)cc(Br)c(O)c2n1 | 0.621% [at 46 µM] | –
Cc1cc(O)ccc1O | 0.0585% | –
CCC(C)COC(=O)CC(C)C (stereo not given) | 0.137% | –
C=CC(=O)[O-].C=CC(=O)[O-].[Zn+2] | 0.0276% | –
O=C(/C=C/c1ccccc1)OCCc1ccccc1 | 0.051% | –
CN(C(=O)CN(CCO)CC(=O)N(C)C(C)(C)Cc1ccccc1)C(C)(C)Cc1ccccc1 | 0.252% [at 18.6 µM] | –
O[C@@H]1CO[C@H]2[C@@H]1OC[C@@H]2O | 0.0044% [at 46 µM] | –
